B2AR ag = beta2AR agonists driving receptor internalization, primary screen, cell-based, FAP fluorogen, flow cytometry | Beta-2 adrenergic receptor (Homo sapiens), P07550 | Am2.2-beta2AR cells | response, % (no concentration beside the values) | 340,000 compounds, 0.43% hits | AID 504454, 2011;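 active = response above a set limit, near 3 SD of response in nonfluorescent compounds, cut at about 42% in these data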
Exocytosis inh = LAMP-1 surface exposure blockers, TALL-104 cells – cell-based, flow cytometry, MLPCN library, primary screen; TALL-104 LAMP-1 surface exposure; cells stimulated with thapsigargin and PMA; inhibition, % at 10 µM; 360,000 compounds, 0.66% hits; AID 651702, 2012;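 active = inhibition above about 55%, limit read from the data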
ABHD5-PLIN5 inh = ABHD5-PLIN5 interaction inhibitors, primary screen, cell lysate, split luciferase complementation, luminescence; Perilipin-5 (Homo sapiens) + 1-acylglycerol-3-phosphate O-acyltransferase ABHD5 (Homo …; Split G. princeps luciferase complementation, 4 h; inhibition, % at 4 µM; 360,000 compounds, 0.78% hits; AID 602281, 2012;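 active = inhibition above the mean inhibition across every tested compound plus 3 SD, cut at about 22% in these data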
TLR4 MyD88 comp = inhibitors of TLR4-MyD88 association in cells, primary screen, cell-based, HeLa CL3-4, BLA complementation, FRET ratio. AID 861, 2007. inhibition, % at 8.4 µM. HeLa CL3-4 TLR4/MyD88 BLA complementation. Toll-like receptor 4 (Homo sapiens) + Myeloid differentiation primary response protein …. 200,000 compounds, 0.18% hits; in the data active = inhibition above about 25%
TLR9-MyD88 inh = inhibitors of TLR9-MyD88 association in cells, primary screen, cell-based, CHO, BLA complementation, fluorescence; Toll-like receptor 9 (Homo sapiens) + Myeloid differentiation primary response protein …; CCF4 FRET ratio; inhibition, % at 4.98 µM; 340,000 compounds, 0.21% hits;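 active = inhibition above the mean over all tested compounds plus 3 SD, cut at about 21% in these data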
NOD2 RIPK2 PPI = NOD2-RIPK2 binding disruptors in cells, primary screen, fluorescence, CHO cells, BLA complementation. inhibition, % at 4.98 µM. 360,000 compounds, 0.38% hits. CCF4 ratio. Receptor-interacting serine/threonine-protein kinase 2 (Homo sapiens), O43353; in the data active = inhibition above about 21%
B2AR ag CP1 = beta2AR agonists via receptor internalization, confirmation, cell-based, FAP fluorogen, flow cytometry, single point, cherry pick 1; shares compounds with B2AR ag; Am2.2-beta2AR cells, FAP surface receptor; hits give low values; percent response (surface receptor), % at 10 µM; 1,100 compounds, 25% hits;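 active = surface receptor percent response at or below 58%, roughly 3 SD from nonfluorescent compounds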
FAP fluor counter = flagged in Am2.2 fluorescence counterscreen for beta-2AR agonists; shares compounds with B2AR ag; Am2.2 cells, FAP fluorogen flow cytometry; hits give low values; calls only at 10 µM; 1,100 tested, under 10 active; AID 588765;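 active = percent response below a set limit in fluorescence channel 1 and below 50% in channel 8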
Large screens that a line does not name were inactive (follow-up assays come after a bar, where shown); ! = not confirmed by another sample. Most compounds without a hit are left out; they make up all but 2% or so of the library.

COc1ccc(C(=O)NCC(=O)OCC(=O)Nc2cc(OC)ccc2OC)cc1	B2AR ag 64 | B2AR ag CP1 inactive | FAP fluor counter inactive
COc1ccc(NC(=O)COc2ccccc2)cc1Cl	none (no result: TLR4 MyD88 comp)
COc1ccc(CN2CCN(C(=O)c3cccnc3)CC2)cc1Br	none
O=C(NC(c1ccc(F)cc1)c1ccc2ccccc2n1)C1CCN(Cc2cccc(C(F)(F)F)c2)CC1 (configuration not stated)	none (no result: B2AR ag, TLR4 MyD88 comp, TLR9-MyD88 inh)
O=P(NC1CCCCC1)(c1ccccc1)c1ccccc1	none (no result: TLR4 MyD88 comp)
NC(COCc1ccccc1)c1csc(NC(=O)Nc2cccc(C(F)(F)F)c2)n1 (configuration not stated)	none (no result: B2AR ag, TLR4 MyD88 comp, TLR9-MyD88 inh)
COc1cc(C=c2c3ccccc3n3c2cc(-c2ccccc2)[n+]3C)cc(OC)c1OC	none (no result: TLR4 MyD88 comp)
CC(C)c1ccc(C(=O)NCCCN2CCN(CCCNC(=O)c3ccc(C(C)C)cc3)CC2)cc1	B2AR ag 46 | B2AR ag CP1 inactive | FAP fluor counter inactive
CCOc1ccc(NC(=O)c2sc3nc(C)nc(N4CCOCC4)c3c2C)cc1	B2AR ag 69 (no result: TLR4 MyD88 comp) | B2AR ag CP1 inactive | FAP fluor counter inactive
Cc1ccccc1OCc1nc(-c2ccc(NC(=O)c3cccs3)cc2)no1	none | B2AR ag CP1 inactive | FAP fluor counter inactive
CN1CCN(C2Cc3ccccc3Sc3ccc(Cl)cc32)CC1 (configuration not stated)	none (no result: TLR4 MyD88 comp)
COCCc1ncc(CN2CCC(C(=O)Nc3ccc(-n4cccn4)cc3)CC2)cn1	B2AR ag 49.8 (no result: TLR4 MyD88 comp) | B2AR ag CP1 29.8 | FAP fluor counter inactive
O=C1CC(=O)N(C2CCCCC2)C(=O)N1c1ccccc1S(=O)(=O)Oc1ccccc1	none (no result: B2AR ag, TLR4 MyD88 comp, TLR9-MyD88 inh)
CC(=O)Nc1cc(-c2cccnc2)cn2c(-c3ccc(F)cc3)cnc12	none (no result: B2AR ag, TLR4 MyD88 comp, TLR9-MyD88 inh)
CCCc1nc2oc3c(NCC(C)O)ncnc3c2c2c1CCCC2 (configuration not stated)	none (no result: TLR4 MyD88 comp, TLR9-MyD88 inh) | B2AR ag CP1 inactive | FAP fluor counter inactive
COc1cc(CN2C[C@@H](CO)O[C@@H](n3cnc4c(NCc5ccc(F)cc5)ncnc43)C2)cc(OC)c1OC	none (no result: B2AR ag, TLR4 MyD88 comp, TLR9-MyD88 inh)
COc1ccc(C(=O)NCCN2CCC(n3c(=O)[nH]c4ccccc43)CC2)cc1F	none (no result: B2AR ag, TLR4 MyD88 comp, TLR9-MyD88 inh)
Cc1ccccc1OCc1nc(-c2ccc(NC(=O)c3ccco3)cc2)no1	none | B2AR ag CP1 inactive | FAP fluor counter inactive
COc1ccc(C(=O)OCC(=O)c2c(N)n(C)c(=O)n(C)c2=O)c(OC)c1OC	none (no result: TLR4 MyD88 comp)
Cc1ccc(SCC(=O)Nc2ccc(-c3nc4ccccc4[nH]3)cc2)cc1	B2AR ag 107 | B2AR ag CP1 16 | FAP fluor counter inactive
CSc1ccc2c(c1)C(N1CCN(C)CC1)Cc1ccccc1S2 (configuration not stated)	B2AR ag 61! (no result: TLR4 MyD88 comp) | B2AR ag CP1 inactive | FAP fluor counter inactive
CN1CCN(c2nc3cc(N4CCOCC4)ccc3s2)CC1	none (no result: B2AR ag, TLR4 MyD88 comp)
C=CCn1c(SCc2ccccc2Cl)nnc1-c1sc2nc(C)cc(C)c2c1N	B2AR ag 110 (no result: TLR4 MyD88 comp) | B2AR ag CP1 17 | FAP fluor counter inactive
O=C1CN(c2ccccc2F)C(=O)CN1c1ccccc1F	none
Cc1nn(C2CCS(=O)(=O)C2)c(C)c1CN(C)C(=O)c1ccccc1 (configuration not stated)	none (no result: TLR4 MyD88 comp)
CCCCNC(=O)c1nc(C2CCN(S(=O)(=O)c3ccccc3C(F)(F)F)CC2)oc1-c1ccccc1	none (no result: B2AR ag, TLR4 MyD88 comp, TLR9-MyD88 inh)

Screens deposited in PubChem BioAssay by several laboratories.
